Here are results for 45 compounds from PubChem BioAssay AID2012 (Sanford-Burnham Center for Chemical Genomics, 2009).

Structures are written as SMILES. Among all 290,000 compounds or so, about 2,700 (0.93%) were called active. No rule for the calls is given here. Only a selection was taken, and actives are over-represented in it overall.

The experiment deals with Eukaryotic translation initiation factor 4H (Homo sapiens) (UniProt Q15056). Put plainly: eIF4H binding inhibition – biochemical, uHTS, fluorescence polarization, translation initiation inhibitor project, primary screen (AID 2012).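 Also: calls also rest on retests at 20 µM and on dose response follow-up.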 The following applies: eIF4H fluorescence polarization binding assay, stronger effect = higher value.

Regarding `O=C(CCc1ccccc1)Nc1ccnn1C1CCN(Cc2ccc(OCCO)cc2)CC1`, for the setting “at 35 µM”, the inhibition was 5.2% (inactive).

Take `COc1ccc(C2CC(c3ccc([N+](=O)[O-])cc3)=NN2C(C)=O)cc1` (centres undefined): the inhibition (at 35 µM) is 2.5% (inactive).

Turning to `CC(=O)c1cnc(SCC(=O)O)nc1C`, the inhibition (at 35 µM) is -2.4% (active) and the inhibition (confirmation average, at 20 µM) was determined as 82.3%.

As to `O=C(CCc1nnc2ccc(NCc3ccco3)nn12)Nc1cc(F)ccc1F`, the inhibition was 75.2% (active) (at 35 µM) and 75.7% (confirmation average, at 20 µM).

As for `COc1ccccc1CCNC(=O)c1c(C)nn(CC(C)C)c1Cl`, the inhibition (at 35 µM) was -10.7% (inactive).

Regarding `CN(C)S(=O)(=O)N1CCC(Oc2cccc(C(=O)NCCCC3CCCC3)c2)CC1`, the inhibition (at 35 µM) was -18.3% (inactive).

As to `COCCN1C=C2C(=O)C(C)(OC(=O)C3CCCC3)C(=O)C=C2C=C1c1ccsc1` (centres undefined), where the note is “at 35 µM”, the inhibition is 98.2% (active).

Regarding `CC1CCCCN1CCCNc1ccc(C(CC(N)=O)NC(=O)c2ccccc2)cc1[N+](=O)[O-]` (centres undefined), the inhibition (at 35 µM) was -8.3% (inactive).

With `COc1ccc(OCc2cc(C(=O)NCC3(C)COC3)no2)c(Cl)c1`, where the note is “at 35 µM”, the inhibition was -2.3% (inactive).

With `CCCNC(=O)CCc1c(C)nc2c(c(C)nn2-c2ccccc2)c1C`, under “at 35 µM”, the inhibition was -1.8% (inactive).

As for `Cc1ccc(CN2CCN(c3ncccn3)CC2)c(C)c1`, under “at 35 µM”, the inhibition was 17.4% (inactive).

On to `COc1ccc(C(=O)/C=C/c2ccc(-c3ccccc3)cc2)cc1CSCC(=O)O`, for which the inhibition by setting is: (at 35 µM) 82.3% (inactive); (confirmation average, at 20 µM) 47.3%.

`O=C(Nc1ncc2c(n1)CC(c1ccco1)CC2=O)c1ccc(Cl)cc1` (centres undefined): the inhibition (at 35 µM) was 83.6% (active).

Take `CC[C@]1(c2ccccc2OC)C(=O)N(C(=O)OC)N1C(=O)OC`: the inhibition (at 35 µM) is 2.4% (inactive).

Consider `Cc1cc2ccccn2c1C(=O)c1cccc(F)c1`, for which the inhibition (at 35 µM) was -9.7% (inactive).

As for `O=C(Nc1ccccc1)C1CCN(C(=O)c2ccc(Br)cc2)CC1`, the inhibition (at 35 µM) was -11% (inactive).

Turning to `Cc1cc2ccccc2n1CCC(=O)O`, the inhibition was 52.4% (active) (at 35 µM) and 80.5% (confirmation average, at 20 µM).

Consider `CC(Cc1cccs1)N(Cc1ccc(Cl)cc1)C(=O)c1ccncc1` (centres undefined), for which the inhibition (at 35 µM) is -2% (inactive).

For `COc1ccc(O)c(C(=O)c2cnc3c(c2)c(-c2ccc(F)cc2)c(C#N)c(=O)n3C)c1`, the inhibition (at 35 µM) is -3.7% (inactive).

`O=C(N/C(=C\c1ccc([N+](=O)[O-])cc1)C(=O)N1CCOCC1)c1cccc(Br)c1`: the inhibition (at 35 µM) was 7.9% (inactive).

For the compound `Cc1cc(NC(=O)CN2CCCC(C)C2)n(-c2nc3ccccc3s2)n1` (centres undefined), for the setting “at 35 µM”, the inhibition was -0.6% (inactive).

In the case of `O=C(NCc1ccco1)/C(=C/c1ccco1)NC(=O)c1ccccc1`, the inhibition (at 35 µM) is 3.9% (inactive).

For `O=C(N/N=C/c1ccc([N+](=O)[O-])o1)c1cccc(S(=O)(=O)N2CCOCC2)c1`, the inhibition (at 35 µM) is 52% (active) and the inhibition (confirmation average, at 20 µM) turned out to be 78.6%.

For `Cc1ccc(CNC(=O)C(=O)c2cn(CC(=O)N3CCOCC3)c3ccccc23)cc1`, the inhibition (at 35 µM) was -6.1% (inactive).

Regarding `CC1CN(C(=O)CCC(=O)NCCCN2CCC(Cc3ccccc3)CC2)c2cc(Cl)ccc2O1` (centres undefined), for the setting “at 35 µM”, the inhibition was 6% (inactive).

In the case of `COc1ccc(OC)c(-n2nnnc2SCC(=O)Nc2cc(C)ccc2OC)c1`, the inhibition (at 35 µM) is 0% (inactive).

As to `O=c1c2ccccc2ncn1/N=C/c1ccccc1`, the inhibition (at 35 µM) is 4.2% (inactive).

`CC(NC(=O)Cn1cc(C(F)(F)F)cc(Cl)c1=O)c1ccccc1` (centres undefined): the inhibition (at 35 µM) is 4.6% (inactive).

For the compound `CCCCc1ccc(NC(=O)NCc2cccnc2)cc1`, under “at 35 µM”, the inhibition is -1.5% (inactive).

As to `COc1ccc(CN2CC(C(=O)NCCc3ccc(Cl)cc3)CC2=O)cc1` (centres undefined), the inhibition (at 35 µM) was -12.2% (inactive).

With `O=C(O)CCn1c(Cc2ccccc2)nc2ccccc21`, the inhibition (at 35 µM) was 0.7% (inactive).

Take `Cn1c(-c2ccco2)nc2cc3ccccc3cc21`: the inhibition (at 35 µM) is 4.9% (inactive).

As for `Cc1cc(S(=O)(=O)N2CCOCC2)ccc1OCC(=O)N1CCOCC1`, the inhibition (at 35 µM) is -9.8% (inactive).

As for `N#CC1=C(N)N(c2ccc(F)cc2)C(=O)C1`, for the setting “at 35 µM”, the inhibition was 50% (active).

Take `CC(C)n1c(COc2ccccc2)nc2ccccc21`: the inhibition (at 35 µM) is -1.5% (inactive).

Turning to `CCc1nnc(NC(=O)Cc2cccs2)s1`, the inhibition (at 35 µM) was 19.2% (inactive).

For `N#CC1=C(N)C(C#N)(C#N)[C@H](c2ccsc2)[C@H]2COCC=C12`, the inhibition runs as follows: (at 35 µM) 113% (inactive); (confirmation average, at 20 µM) -3.8%.

Take `CCOc1cnc(C(=O)NNC(=O)c2ccccc2Br)o1`: the inhibition reads like this: (at 35 µM) 85.7% (active); (confirmation average, at 20 µM) 95%.

Consider `Cc1ccc(C)c(N2CCN(C(=O)CCCCCn3c(=S)[nH]c4ccc(N5CCOCC5)cc4c3=O)CC2)c1`, for which, where the note is “at 35 µM”, the inhibition is 1.4% (inactive).

Turning to `O=C(CSc1ccc(-c2ccc(Br)cc2)nn1)NCC1CCCO1` (centres undefined), the inhibition (at 35 µM) was 3.3% (inactive).

With `Cc1ccc(NC(=O)c2cccnc2C(=O)Nc2ccc(C)cc2)cc1`, the inhibition (at 35 µM) was 4% (active) and the inhibition (confirmation average, at 20 µM) was determined as 65.7%.

Consider `N[C@@H](Cc1ccccc1)C(=O)N1CCC(C(=O)NCC(=O)Nc2ccc(F)cc2)CC1`, for which the inhibition (at 35 µM) is 20% (inactive).

Regarding `CC(Sc1nc2cc(Cl)ccc2s1)C(=O)Nc1ccc2c(c1)OCO2` (centres undefined), the inhibition is, setting by setting: (at 35 µM) 1.8% (active); (confirmation average, at 20 µM) 65.1%.

With `CC(C)OC(=O)c1ccc(COc2ccc3ccc(=O)oc3c2)o1`, the inhibition (at 35 µM) is 1.1% (inactive).

As for `C/C(=N\Nc1ncc(Cl)cc1Cl)c1ccc(S(=O)(=O)NCc2ccco2)cc1`, the inhibition (at 35 µM) is -4.5% (inactive).
